N370S GC mod = inhibitors or activators of N370S glucocerebrosidase for Gaucher disease | N370S GC spleen homogenate, 4MU-glucoside fluorescence | Potency, µM (series often up to 59.4 µM), for the others: top-dose activity change, negative = inhibition, actives largely listed as inhibitors | AID 2101 | 0.092% of 330,000 active | P04062;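 also: potency is read from the fitted curve at half-maximal effect; 0% = full enzyme activity and -100% = no enzyme basal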
GAA spleen mod = lysosomal alpha-glucosidase (human) modulation; P10253; human spleen homogenate, 4-MU-alpha-glucoside fluorescence; Potency, µM (highest dose often 79.9 µM), for the others: top-dose activity change, negative = inhibition, usual class: inhibitors; 0.006% of 240,000 active; AID 2112;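 also: potency is read from the fitted curve at half-maximal effect; 0% = enzyme with vehicle and -100% = no enzyme basal signal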
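AC50 values come from Hill-equation fits of concentration-response data, normalized to no-enzyme and full-activity controls. Enzyme source: 1 ug human spleen homogenate; 1 mM fluorogenic 4-MU glucoside, pH 5.0 citrate buffer, 37 C, 40 min.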
GAA inhib = blocks human lysosomal alpha-glucosidase; AID 1466; 0.005% of 200,000 active; purified human GAA, 4-MU-alpha-glucoside fluorescence; Potency, µM (highest dose often 76.9 µM), for inactives: top-dose activity change, negative = inhibition, hits mostly inhibitors; P10253;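 also: potency is read from the fitted curve at half-maximal effect; plate controls were uninhibited enzyme wells for no effect and no-enzyme background for full effect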
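Human enzyme at 4 nM with 400 uM 4-methylumbelliferyl-alpha-D-pyranoside, citrate/phosphate buffer pH 5.0, 0.005% Tween-20, 20 min at room temperature. Compounds up to 77 uM. 4-MU fluorescence (Ex 365/Em 440) read after NaOH/glycine stop; AC50 from Hill fit.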
GAA glycogen = alters human alpha-glucosidase cleavage of glycogen; Potency, µM (highest dose often 76.4 µM), for the others: top-dose activity change, negative = inhibition, usual class: inhibitors; 0.38% of 300,000 active; recombinant GAA, glycogen substrate, Amplex Red glucose oxidase fluorescence;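 also: potency is read from the fitted curve at half-maximal effect; 0% = full enzyme reaction and -100% = no-enzyme basal signal; the screen sought inhibitors and activators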
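qHTS, 1536-well; enzyme 4 nM final; cpd up to 77 uM; substrate bovine liver glycogen 30 ug; 50 mM citrate/phosphate pH 5.0, 0.01% Tween-20; 37 C, 40 min; Amplex Red detection 45 min RT; Hill fit → AC50.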
GLA spleen mod = inhibits or activates alpha-galactosidase in human spleen homogenate; 0.008% of 240,000 active; human spleen homogenate, 4MU-alpha-Gal fluorescence, 40 min; Potency, µM (series often up to 80 µM), without a hit: at the highest dose activity change, negative = inhibition, actives largely listed as inhibitors;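 also: potency is read from the fitted curve at half-maximal effect; 0% = enzyme with vehicle and -100% = no enzyme basal signal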
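Fluorogenic readout (Ex 365/Em 440 nm) of 4-methylumbelliferone released from 1 mM 4-MU-alpha-galactoside by spleen homogenate, 40 min at 37C, pH 5.0. Data normalized to no-enzyme and enzyme controls; Hill-equation AC50 from compound titrations.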
GLA inh pH 4.5 = inhibitors of human alpha-galactosidase A at pH 4.5; activity change, negative = inhibition, % at 105 µM; 230,000 tested, under 10 active; P06280; purified enzyme, 4-MU-alpha-Gal fluorescence, pH 4.5;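 also: 0% = full activity with enzyme and -100% = basal without enzyme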
Target sequence (P06280 whole entry, looked up): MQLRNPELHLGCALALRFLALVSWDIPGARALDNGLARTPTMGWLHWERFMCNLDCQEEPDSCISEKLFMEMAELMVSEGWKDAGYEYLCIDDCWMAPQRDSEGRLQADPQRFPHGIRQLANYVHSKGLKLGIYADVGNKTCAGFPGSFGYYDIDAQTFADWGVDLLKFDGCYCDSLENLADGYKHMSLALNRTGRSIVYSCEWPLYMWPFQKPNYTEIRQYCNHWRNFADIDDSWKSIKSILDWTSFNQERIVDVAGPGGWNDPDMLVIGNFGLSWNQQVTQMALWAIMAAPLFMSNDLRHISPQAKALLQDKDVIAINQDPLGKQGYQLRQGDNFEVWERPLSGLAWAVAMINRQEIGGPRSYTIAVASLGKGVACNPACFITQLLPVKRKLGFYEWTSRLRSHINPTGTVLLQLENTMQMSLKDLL
The depositor's hits bear a star; ? = inconclusive; nt = not tested or not shown; ! = a repeat was not active; [ ] = another dose, or the depositor's remark. Rows were chosen to be rich in hits. Some 0.41% of all compounds tested hit in one or more screens of this group. Calls follow the shape of the dose curve; as a rule, active = well fitted curve in the direction sought with a large enough effect; inconclusive = small, poorly fitted or top-dose-only effect, or another doubt; inactive = no such curve, though single readings can be large; an effect the other way counts as inactive or inconclusive.

SMILES	N370S GC mod	GAA spleen mod	GAA inhib	GAA glycogen	GLA spleen mod	GLA inh pH 4.5
Oc1ccc(N2CCN(c3nc(-c4cccs4)nc4ccccc34)CC2)cc1	?	-6%	nt	25µM*	-5%	4
COC(=O)c1[nH]c2cc(OC)ccc2c1N	-11%	7%	4%	35µM*	9%	4
O=C(NC1(C(F)(F)F)Oc2ccccc2O1)N1CCCC1	2%	2%	-3%	7.9µM*	4%	2
CC(=O)Nc1ccc(SCCN2CCN(C)CCC2=O)cc1	-10%	1%	nt	nt	0%	nt
Cc1ccc(Cl)cc1NC(=O)N1CCC(CN2CCCCCC2)CC1	nt	nt	nt	5%[76.3 µM]	nt	nt
CC1C(=O)NN=C1C(=O)N/N=C\C(Br)=C\c1ccccc1 (stereo not drawn)	-7%	-2%	6%	25µM*	-10%	0
CCc1ccc(S(=O)(=O)c2nnn3c2nc(Nc2cc(OC)ccc2OC)c2sccc23)cc1	nt	nt	nt	3%[76.3 µM]	nt	nt
COC(=O)C/C=C\[C@@H](C)[C@@H]1C=C[C@H](OC(C)=O)[C@H](COC(C)=O)O1	-1%[12.8 µM]	1%[17.4 µM]	nt	nt	-2%[17.5 µM]	nt
C=CCc1c(C)nc(-c2ccccc2)nc1N/N=C/c1ccncc1	?	nt	?	-9%	-6%	-6
COc1ccc(NC(=O)c2sc3nc4c(c(-c5ccc(OC)cc5)c3c2N)C(=O)CC(C)(C)C4)cc1	nt	nt	nt	-8%[76.3 µM]	nt	nt
COc1cccc(NS(=O)(=O)c2ccc3[nH]cc(C(=O)N4CCCC4)c(=O)c3c2)c1	nt	nt	nt	28µM*	nt	nt
O=C(O)CC/C(=N/Nc1ncc(C(F)(F)F)cc1Cl)C(=O)O	-8%	-2%	-3%	18µM*	2%	5
CC1=NNC(=O)C1CC(=O)N/N=C/C(Br)=C/c1ccccc1 (stereo not drawn)	-3%	12%	nt	?	14%	0
Cc1c(N=Cc2c(O)n(C)c(=O)c3ccccc23)c(=O)n(-c2ccccc2)n1C	2%	-6%	?	-12%	-3%	6
COCc1cc(C)nc(SCC(=O)c2ccc(O)c(O)c2)c1C#N	-2%	-6%	-9%	14µM*	-3%	3
COC(=O)c1c(NC(=O)COC(=O)CCNS(=O)(=O)c2ccccc2)sc(C)c1C	0%	nt	nt	nt	nt	nt
O=C1C2=CC[C@H]3C(=O)N(C4CCCCC4)C(=O)[C@@H]3[C@@H]2[C@H](O)[C@@H]2O[C@H]12	1%[12.8 µM]	-2%[17.4 µM]	nt	nt	-20%[17.5 µM]	nt
CCOC(=O)CC(=O)CSc1nc(CC)c(C)cc1C#N	10%	-8%	nt	-5%	7%	11
CC[C@@]1(c2ccccc2)NC(=O)NC1=O	-10%	4%	nt	nt	0%	nt
Cc1ccn2c(Nc3ccccc3)c(-c3ccccn3)nc2c1	3%	4%	-12%	?	2%	-4
CCCCNc1nc(Oc2ccc(OCC)nn2)nc(N2CCOCC2)n1	nt	nt	nt	3%[76.3 µM]	nt	nt
CN1c2ccccc2C(C)(C)C12C=Cc1cc(O)ccc1O2 (stereo not drawn)	1%	-11%	0%	12µM*	5%	-20
Oc1ccc(-c2nc(-c3ccc(O)c(O)c3)cs2)cc1	-18%	1%	-9%	11µM*	6%	-2
C=C1CC2COC(=O)C2(Cc2ccc3ccccc3c2)C1 (stereo not drawn)	-6%	3%	nt	nt	-6%	nt
Cc1ccsc1C=Nc1c(C)n(C)n(-c2ccccc2)c1=O	4%	2%	6%	3.1µM*	12%	-10
SMILES	N370S GC mod	GAA spleen mod	GAA inhib	GAA glycogen	GLA spleen mod	GLA inh pH 4.5
O=C(/C=C/c1ccc(O)c(O)c1)NC(=O)c1ccccc1O	-24%	4%	nt	3.5µM*	11%	-5
CCOc1ccc(-c2nonc2NC(=O)c2oc3cc(Br)ccc3c2C)cc1	nt	nt	nt	15%[76.3 µM]	nt	nt
Cc1cc(C)c(S(=O)(=O)Nc2ccc(O)cc2)c(C)c1	-13%	6%	-8%	40µM*	-12%	-2
CC(=O)c1ccc(NC(=O)C2Cc3ccccc3CN2C(=O)c2ccccc2)cc1 (stereo not drawn)	8%	1%	3%	-4%	5%	-12
O=S(=O)(Nc1cccc2cccnc12)c1ccc(Br)s1	-5%	4%	nt	nt	1%	nt
O=C(/C=C/c1ccc(O)c(O)c1)OC1C(O)CC(OC(=O)/C=C/c2ccc(O)c(O)c2)(C(=O)O)CC1O (stereo not drawn)	-21%	-2%	-10%	1.8µM*	-12%	-14
